# Results filed as inconclusive are left out. A number with no mark means an inactive call. Calls of active or inactive are those of the source. Calls follow the shape of the dose curve; as a rule, active = well fitted curve in the direction sought with a large enough effect; inconclusive = small, poorly fitted or top-dose-only effect, or effect the other way, or another doubt; inactive = no such curve, though single readings can be large or run the other way.
# Molecular target: Pyruvate kinase PKLR (Homo sapiens) (UniProt P30613)
# Sequence (P30613 whole entry, looked up): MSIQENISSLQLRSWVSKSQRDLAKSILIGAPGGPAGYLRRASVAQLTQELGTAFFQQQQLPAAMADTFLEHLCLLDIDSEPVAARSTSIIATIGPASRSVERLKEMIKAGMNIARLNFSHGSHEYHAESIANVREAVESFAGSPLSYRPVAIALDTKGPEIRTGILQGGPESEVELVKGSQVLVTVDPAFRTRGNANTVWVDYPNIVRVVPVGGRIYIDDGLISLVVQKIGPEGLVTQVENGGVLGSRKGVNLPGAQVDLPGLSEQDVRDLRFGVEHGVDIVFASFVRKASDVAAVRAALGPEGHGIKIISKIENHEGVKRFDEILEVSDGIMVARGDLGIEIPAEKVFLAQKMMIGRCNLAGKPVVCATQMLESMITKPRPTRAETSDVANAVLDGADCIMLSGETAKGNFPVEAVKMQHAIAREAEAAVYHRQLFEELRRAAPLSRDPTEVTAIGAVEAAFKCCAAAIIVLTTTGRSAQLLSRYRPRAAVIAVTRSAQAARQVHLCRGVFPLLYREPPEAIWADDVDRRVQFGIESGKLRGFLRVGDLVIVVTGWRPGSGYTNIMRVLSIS
# Experiment: Secondary Concentration-Response Assay for Activators of Human Reticulocyte Pyruvate Kinase: for Probe SAR
# Conditions: purified hPK-R, ATP production, Kinase-Glo luminescence; series mostly up to 57.5 µM; activity change, negative = inhibition: at the top concentration
# Description: NIH Chemical Genomics Center [NCGC]
# Wael M. Rabeh, Lyudmila Nedyalkova and Hee-Wan Park [Structural Genomics Consortium, 100 College St. Toronto, Ontario, Canada]
# Human pyruvate kinase reticulocyte (hPK-R) enzyme was supplied as a highly purified (>95% pure) preparation from Structural Genomics Consortium in Toronto (Ontario, Canada) and assayed for its ability to generate ATP from ADP using phosphoenolpyruvate (PEP) as a substrate. ATP generation was detected in a coupled reaction by luciferase-mediated luminescence, an ATP-dependent process. Pyruvate kinase substrates, PEP and ADP, were present in the assay at Km and approximately 10-fold below Km respectively. The enzyme was assayed at an intermediate level of activity to screen for both inhibitors and activators.
# NCGC Assay Protocol Summary for R-isoform
# Three uL of substrate mix (at r.t.) in assay buffer (50 mM Imidazole pH7.2, 50 mM KCl, 7 mM MgCl2, 0.01% Tween 20, 0.05% BSA) was dispensed into white solid bottom 1,536 well microtiter plates so that the final concentrations of substrates in the assay were 0.1 mM ADP and 0.5 mM PEP. 23 nL of compound were delivered by a pin tool and 1 uL of enzyme mix (final concentration of 0.1 nM) in assay buffer (4 degree Celsius) was added. Plates were incubated at room temperature for 1 hour. Two uL of detection mix (Kinase-Glo, Promega; at 4 degree Celsius protected from light) was added and luminescence read by a ViewLux (Perkin Elmer) at 1 second exposure/plate. Data were normalized to the uninhibited (row 31). Additionally, a no enzyme and 5-fold enzyme control was dispensed in row 32, split equally between the two conditions.
SMILES,"activity change, negative = inhibition",outcome
O=C1CCc2cc(S(=O)(=O)Nc3cccc4ccccc34)ccc2N1,-2.68%,–
CCNc1cccc(S(=O)(=O)N2CCCN(S(=O)(=O)c3ccc4c(c3)OCCO4)CC2)c1,25.1%,–
Cc1ccc(C)c(SC2=NS(=O)(=O)c3cc(C(=O)NCc4ccccc4)ccc32)c1,-68.1%,–
CN(C)c1cccc(S(=O)(=O)N2CCCN(S(=O)(=O)c3ccc4c(c3)OCCO4)CC2)c1,18.2%,–
COc1ccc(NS(=O)(=O)c2ccc3c(c2)CCC(=O)N3)cc1,15.1%,–
Cc1ccc(N2C(=O)c3ccccc3C2=O)c(C)c1,3.05%,–
O=C1CCc2cc(S(=O)(=O)Nc3ccc(Cl)cc3)ccc2N1,5.94%,–
O=C1CCc2cc(S(=O)(=O)Nc3cccc(C(F)(F)F)c3)ccc2N1,1.1%,–
O=C1c2ccccc2C(=O)N1c1cccc(Cl)c1,3.13%,–
O=C1NS(=O)(=O)c2ccccc21,-1.36%,–
O=C1CCc2cc(S(=O)(=O)Nc3ccc(Cl)c(Cl)c3)ccc2N1,4.75%,–
Cc1ccc(NS(=O)(=O)c2ccc3c(c2)CCC(=O)N3)cc1,13.9%,–
Cc1ccc(NS(=O)(=O)c2ccc3c(c2)CCC(=O)N3)cc1C,0.345%,–
O=C1c2ccccc2C(=O)N1c1cc(=O)c2ccccc2[nH]1,2.34%,–
Cc1ccc(NS(=O)(=O)c2cc3c(cc2F)NC(=O)CC3)cc1Cl,0.0219%,–
N#Cc1cccc(NS(=O)(=O)c2ccc3c(c2)CCC(=O)N3)c1,4.74%,–
O=C1c2ccccc2C(=O)N1c1ccc2ncccc2c1,14.8%,–
Cc1ccc(NS(=O)(=O)c2ccc3c(c2)n(C)c(=O)n3C)cc1C,12.9%,–
O=C1CCc2cc(S(=O)(=O)Nc3ccc4c(c3)OCCO4)ccc2N1,12.4%,–
O=C1CCc2cc(S(=O)(=O)Nc3cccc(Oc4ccccc4)c3)ccc2N1,1.08%,–

SMILES,"activity change, negative = inhibition",outcome
O=C1c2ccccc2C(=O)N1c1cccc2ccncc12,11.9%,–
O=C1c2ccccc2C(=O)N1c1cccc2cccnc12,5.04%,–
O=C1c2ccccc2C(=O)N1Cc1ccncc1,9.02%,–
Cc1cc2c(s1)c1cnn(Cc3ccccc3F)c(=O)c1n2C,–,inactive
Cc1cc(N2C(=O)c3ccccc3C2=O)n[nH]1,-9.57%,–
O=C1CCc2cc(S(=O)(=O)Nc3ccccn3)ccc2N1,7.53%,–
O=C1CCc2cc(S(=O)(=O)Nc3ccccc3Cl)ccc2N1,1.37%,–
O=C1CCc2cc(S(=O)(=O)Nc3ccc4c(c3)CCC4)ccc2N1,11%,–
O=C1CCc2cc(S(=O)(=O)Nc3ccc(-c4ccccc4)cc3)ccc2N1,9.89%,–
Cc1ccc(Cl)cc1NS(=O)(=O)c1cc2c(cc1Cl)CCC(=O)N2,-2.79%,–
O=C1CCc2cc([S+](=O)([O-])NC3CCOCC3)ccc2N1,-3.67%,–
COc1cccc(Cn2ncc3c4sc(S(C)=O)cc4n(C)c3c2=O)c1 (stereo not given),11.7%,–
Cc1c(Cl)cccc1NS(=O)(=O)c1cc2c(cc1F)NC(=O)CC2,-6.02%,–
O=C1CCc2cc(S(=O)(=O)Nc3cccc(-c4ccccc4)c3)ccc2N1,8.1%,–
O=C1CCc2cc(S(=O)(=O)Nc3cccc(Cl)c3)ccc2N1,8.82%,–
Cc1ccc(Cl)cc1NS(=O)(=O)c1cc2c(cc1F)NC(=O)CC2,-16.4%,–
Cc1ccc(NS(=O)(=O)c2ccc3c(c2)CCC(=O)N3)cc1Cl,-0.942%,–
Cc1cc(NS(=O)(=O)c2ccc3c(c2)CCC(=O)N3)ccc1Cl,6.47%,–
CCCCN1C(=O)c2ccccc2C1=O,4.02%,–
O=S(=O)(c1ccc2c(c1)OCCO2)N1CCN(S(=O)(=O)c2c(F)cccc2F)CC1,–,inactive
